High-throughput results from PubChem BioAssay.
Hits are enriched below; roughly 4.1% of the tested compounds scored in any of these assays.
Gli-Sufu block – Gli-Sufu pathway antagonists, primary screen, luciferase luminescence, Sufu-KO-LIGHT cells, uHTS; AID 588413, 2011; inhibition, % at 5 µM; hit rate 0.74% among 340,000; Sufu-KO-LIGHT fibroblasts, Gli luciferase reporter luminescence;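 active means inhibition above about 55%, limit read from the data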;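 further: 0% = DMSO-treated cells and 100% = wells with medium but no cells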
697 NFkB inh – inhibitors of PMA/ionomycin-induced NF-kB reporter, 697 cells, primary screen, B-cell NF-kB inhibitor project, cell-based, luminescence, uHTS; inhibition, % at 4 µM; hit rate 0.33% among 330,000; AID 435022, 2010; 697 B-cell NF-kB luciferase reporter, 16 h; in the data active means inhibition above about 35%
KLF5 inh – KLF5 expression inhibitors, primary screen, DLD-1 cells, luminescence | inhibition, % at 5 µM | hit rate 0.23% among 290,000 | AID 1700, 2009 | DLD-1 KLF5 promoter-luciferase reporter;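 active means inhibition above a per-plate limit of that plate's mean compound inhibition plus 3 SD, cut at about 60% in these data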;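 further: 0% = DMSO wells and 100% = LY294002 at 200 µM; higher means less KLF5 promoter-driven luciferase light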
aSyn UTR inh – MLPCN primary screen, SNCA 5' untranslated region; alpha-synuclein 5'UTR reporter, inhibitor activity; inhibition, % (tested at 7.5 µM); hit rate 0.82% among 300,000; AID 1813, 2009; in the data active means inhibition above about 60%; inconclusive means no clear call, values can overlap the other calls;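 further: H4 neuroglioblastoma cells stably carrying SNCA 5'UTR luciferase fusion; 0% = DMSO wells and 100% = positive control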
Mdm2-MdmX inh – inhibitors of human Mdm2-MdmX association, primary screen, cell-based, luminescence, split luciferase, SaOS-2, uHTS | Protein Mdm4 (Homo sapiens) + E3 ubiquitin-protein ligase Mdm2 (Homo sapiens), … | SaOS-2 split-luciferase Mdm2/MdmX complementation | inhibition, % at 8 µM | hit rate 3% among 330,000;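 active means inhibition of at least 50% at 8 µM in the primary screen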
Target sequence (O15151 whole entry, looked up): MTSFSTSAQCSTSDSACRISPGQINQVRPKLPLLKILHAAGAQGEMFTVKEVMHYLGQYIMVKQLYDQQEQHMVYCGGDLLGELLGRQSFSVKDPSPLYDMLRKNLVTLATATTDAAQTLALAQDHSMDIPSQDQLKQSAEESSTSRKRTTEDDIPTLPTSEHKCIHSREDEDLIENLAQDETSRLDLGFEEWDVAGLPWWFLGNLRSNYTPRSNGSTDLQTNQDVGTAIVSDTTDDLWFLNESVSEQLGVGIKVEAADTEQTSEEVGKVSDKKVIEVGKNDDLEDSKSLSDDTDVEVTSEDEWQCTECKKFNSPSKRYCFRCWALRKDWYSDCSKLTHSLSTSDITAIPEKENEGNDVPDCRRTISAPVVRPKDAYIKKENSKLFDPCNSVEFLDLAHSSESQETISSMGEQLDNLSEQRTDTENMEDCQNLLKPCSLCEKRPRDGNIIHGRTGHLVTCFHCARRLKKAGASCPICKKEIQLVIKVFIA
Target sequence (Q00987 whole entry, looked up): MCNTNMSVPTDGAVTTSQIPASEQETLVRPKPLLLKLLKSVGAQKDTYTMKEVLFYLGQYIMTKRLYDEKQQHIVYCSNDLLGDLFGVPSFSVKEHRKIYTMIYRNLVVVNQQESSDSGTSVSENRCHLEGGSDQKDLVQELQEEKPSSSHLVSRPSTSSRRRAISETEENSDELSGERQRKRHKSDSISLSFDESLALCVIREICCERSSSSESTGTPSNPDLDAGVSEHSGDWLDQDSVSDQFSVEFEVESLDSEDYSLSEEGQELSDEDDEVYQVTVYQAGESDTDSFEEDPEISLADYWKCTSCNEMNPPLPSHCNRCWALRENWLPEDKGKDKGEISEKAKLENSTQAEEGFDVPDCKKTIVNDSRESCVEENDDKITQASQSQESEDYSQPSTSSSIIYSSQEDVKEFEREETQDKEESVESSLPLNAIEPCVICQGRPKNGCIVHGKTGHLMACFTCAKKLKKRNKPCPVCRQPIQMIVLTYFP
Jurkat NFkB inh – inhibitors of induced NF-kB luciferase reporter, primary screen, TCR NF-kB activation inhibitor project, cell-based, luminescence, uHTS; Jurkat, PMA/ionomycin-induced NF-kB luciferase reporter; inhibition, % at 4 µM; hit rate 0.53% among 330,000; AID 435003, 2010; in the data active means inhibition above about 50%
697 NFkB conf – PMA/ionomycin-induced NF-kB reporter inhibitors, 697 retest, confirmation, B-cell NF-kB inhibitor project, cell-based, luminescence, single concentration; 697 B-cell NF-kB luciferase, 16 h; shares compounds with 697 NFkB inh; inhibition, % at 4 µM; AID 449746, 2010; hit rate 35% among 2,000; in the data active means inhibition mostly above about 28%, no sharp cut-off; inactive means mostly below about 22%
An asterisk follows results filed as active; i = inactive; ? = inconclusive; nt = not tested or not shown.

SMILES | Gli-Sufu block | 697 NFkB inh | KLF5 inh | aSyn UTR inh | Mdm2-MdmX inh | Jurkat NFkB inh | 697 NFkB conf
Cc1cc2oc(=O)c(CC(=O)NCCCO)c(C)c2c2occ(C(C)(C)C)c12 | -11 | -30 | -44 | -45 | 23 | -15 | nt
Cc1cc(NC(=O)Cc2ccccc2)ccc1NC(=O)c1cccs1 | 4 | 5 | -5 | nt | 0 | -6 | nt
CC(NC(=O)C1CCC(CNc2c(N3CCCCC3)c(=O)c2=O)CC1)c1ccccc1 (stereo not given) | -6 | 36* | -6 | -10 | 16 | 12 | -11
CC(=C/c1ccco1)/C=N/NC(=O)CSc1nnc(SCc2ccc(C)cc2)s1 | -18 | 52* | -13 | 34 | -31 | -2 | 50*
CC(=O)NCC(=O)NC1CC(C)(C)Cc2c1cnn2-c1ccccc1 (stereo not given) | -34 | -4 | -62 | -9 | -27 | -6 | nt
COc1ccc(Cl)cc1N1C(=NC(=O)C2CCCCC2)SC2CS(=O)(=O)CC21 (stereo not given) | -16 | -22 | -12 | 14 | 8 | 0 | nt
COc1ccc(C(=O)Oc2ccc(C(=S)N3CCCC3)cc2)cc1OC | nt | -1 | -24 | 0 | 5 | 8 | nt
CN(C)c1nc(N(C)C)n(Cc2c(Cl)cccc2Cl)n1 | 4 | -4 | 15 | -5 | 2 | 2 | nt
CCC(=O)N1c2ccccc2[C@@H](N(C(C)=O)c2ccccc2)C[C@H]1C | 20 | 51* | -4 | -18 | 45 | 5 | 38*
CN(CCO)c1ccc(-c2nn(C)c(=O)c3ccccc23)cc1[N+](=O)[O-] | 4 | 21 | -2 | 11 | 46 | -12 | nt
OCCC1CN(Cc2cccc(-n3cccn3)c2)CCN1Cc1ccccc1 (stereo not given) | 12 | 0 | 17 | -4 | 7 | 11 | nt
CCC(OC(=O)c1ccco1)C(=O)NCc1ccc2c(c1)OCO2 (stereo not given) | -2 | 6 | -28 | -4 | 11 | 13 | nt
CCOC(=O)NN=C1CN(S(=O)(=O)c2ccc(C)cc2)C1 | -17 | -4 | 15 | -19 | 15 | -1 | nt
Cc1oc(-c2cccc(Cl)c2)nc1CN1CCC(C(=O)NCCCN2CCCC2=O)CC1 | -3 | 4 | -1 | 9 | 21 | -5 | nt
COc1ccc(OCC(O)CN2CCNCC2)cc1 (stereo not given) | 20 | 9 | -8 | 16 | 14 | -9 | nt
O=C(CCN1C(=O)/C(=C/c2ccc(Cl)cc2)SC1=S)Nc1cccc(C(=O)O)c1 | 4 | 13 | -5 | -2 | 11 | 23 | nt
Cc1ccc(-c2cc(C(=O)NCCCN3CCOCC3)no2)cc1 | 38 | 87* | 2 | 53 | -11 | 2 | 85*
CCOC(=O)N1CCN(C(=O)c2ccc3c(c2)N=C(CC)c2cc(C)ccc2S3)CC1 | 17 | -24 | -25 | 5 | 12 | 4 | nt
Cc1ccn2c(c1)nc(=S)n2C(=O)c1ccccc1 | -48 | i | -192 | -100 | 44 | -119 | -405
CCOC(=O)C1CCCc2c1[nH]c1ccc(Cl)cc21 (stereo not given) | 5 | -427 | -4 | 12 | 16 | -27 | -15
O=C(NNC(=O)C12CC3CC(CC(Br)(C3)C1)C2)c1ccccc1F | 12 | 44* | nt | nt | -9 | 3 | 43*
COc1cc(C(=O)Nc2ccc(C(=O)c3cccs3)cc2)cc(OC)c1OC | 20 | 37* | 4 | 13 | 17 | 22 | 6
CCOc1ccc(NC(=O)CCCc2cc(-c3ccc(OCC)cc3)on2)cc1 | 8 | 40* | -14 | 35 | -7 | -16 | 40*
CC(/C=C1\SC(=S)N(CCCC(=O)Nc2ccc(C(=O)O)c(O)c2)C1=O)=C\c1ccccc1 | 32 | nt | 2 | 28 | nt | nt | nt
COCCNC(=S)Nc1ccc(N2CCOCC2)c(S(=O)(=O)Nc2ccccc2OC)c1 | 14 | 12 | nt | nt | 16 | 17 | nt
SMILES | Gli-Sufu block | 697 NFkB inh | KLF5 inh | aSyn UTR inh | Mdm2-MdmX inh | Jurkat NFkB inh | 697 NFkB conf
Cc1cc(C(=O)N/N=C/c2sc(N3CCOCC3)nc2-c2ccccc2)c(C)o1 | 22 | 40* | -23 | 6 | 7 | 19 | 13
COc1cc(-c2nc(S(=O)(=O)c3ccc(C)cc3)c(N3CCOCC3)o2)cc(OC)c1OC | -10 | 42* | -10 | -4 | 31 | 3 | 20
CC1(C)Oc2ccc3ccc(=O)oc3c2-c2cnoc21 | 12 | 11 | -23 | 5 | 27 | -2 | nt
COc1ccc(NC(=O)c2nnn(Cc3cccc(F)c3)c2N)c(OC)c1 | 7 | 35* | 37 | 36 | 29 | 16 | 39*
COC(=O)/C=C1\N/C(=N\c2nc(C)cc(C)n2)N(c2ccc(C)c(C)c2)C1=O | 46 | -8 | -5 | -43 | 17 | 4 | nt
CC(C)(C)c1ccc(-c2nnc(SCC(=O)NC3CC3)o2)cc1 | -26 | 57* | nt | nt | -61 | -78 | 39*
Cc1cccc(-n2c(O)c(C=Nc3ccccc3-c3n[nH]c(=S)[nH]c3=O)c3ccccc3c2=O)n1 | 14 | 38* | -1 | 1 | 4 | 6 | -21
CCN1C(=O)c2cccc3c(NC(=O)c4cccc(N5C(=O)CCC5=O)c4)ccc1c23 | 15 | 36* | -3 | 3 | -2 | 3 | 40*
Cc1ccc(-c2nsc3c(N4CCC(C(N)=O)CC4)ncnc23)cc1 | -1 | 78* | -9 | -99 | -67 | -91 | 53*
O=c1[nH]c(NC2CCN(S(=O)(=O)c3ccccc3C(F)(F)F)CC2)nc2c1CCCC2 | -14 | 44* | -4 | 18 | 27 | 36 | 26
CCCCCOc1ccc(NC(=O)C(=O)NCCCn2ccnc2)cc1 | 27 | 48* | -39 | 63* | 0 | 11 | 53*
Clc1ccc(NC2=NCCCCC2)cc1 | 16 | 36* | -28 | -5 | -5 | 9 | 4
COc1ccc(Cc2nc(-c3ccc(NC(=O)c4cccnc4)cc3)no2)cc1 | 13 | 51* | -28 | 75* | 9 | -4 | 33*
CSc1ccc(-c2nc(CSCC(=O)NC3CC3)c(C)o2)cc1 | 70* | 90* | -29 | 12 | -3 | -2 | 49*
CCCCSc1nnc2c(n1)[nH]c1ccccc12 | -82 | -314 | -32 | -135 | -57 | -122 | -132
Cc1onc(-c2ccccc2)c1C(=O)Nc1nnc(C(C)C)s1 | 14 | 1 | -39 | -1 | 17 | 2 | nt
O=C(N/N=C/c1cccnc1)c1cc(-c2ccccc2OCc2ccccc2)n[nH]1 | 12 | 35* | 11 | -5 | 22 | 22 | 26*
